Rows were chosen to be rich in hits. Some 2.5% of all compounds tested hit in one or more screens of this group.
POLH inh = inhibitors of human DNA polymerase eta | Q9Y253 | recombinant Pol eta, fluorescent DNA replication assay | Potency, µM (series often up to 114 µM), for the others: at the top dose activity change, negative = inhibition, hits mostly inhibitors | 390,000 tested, 1.2% active; further: on the % scale 0 is the no-effect control and ±100 the full control effect
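Pol eta (10 nM) was preincubated with compounds for 15 min at room temperature, after which fluorescent replication substrate (50 nM final) was added to start the reaction. Fluorescence was read kinetically at 0 and 10 min.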
L3MBTL1 inh = inhibitors of human L3MBTL1; AlphaScreen L3MBTL1–H3K9me1 peptide binding; Potency, µM (titrated, usually from 57.1 µM), for the others: top-dose activity, negative = inhibition, usual class: inhibitors; 230,000 tested, 0.66% active; Q9Y468; further: on the % scale 0 is the no-effect control and ±100 the full control effect; nearly all actives have a fitted effect of over 60% in size
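Read-out is AlphaScreen signal from streptavidin donor and nickel chelate acceptor beads (10 ug/mL final each) bridging L3MBTL1 (50 nM) and biotinylated K9-monomethylated H3(1-15) peptide (75 nM), after 30 min compound exposure at room temperature.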
Pol kappa inh = blocks human DNA polymerase kappa activity | purified Pol kappa, fluorescent DNA synthesis assay, 10 min | Q9UBT6 | 400,000 tested, 0.53% active | AID 588579 | Potency, µM (highest dose often 107 µM), for the others: at the top dose activity, negative = inhibition, hits mostly inhibitors; further: on the % scale 0 is the no-effect control and ±100 the full control effect
Target sequence (Q9UBT6 whole entry, looked up): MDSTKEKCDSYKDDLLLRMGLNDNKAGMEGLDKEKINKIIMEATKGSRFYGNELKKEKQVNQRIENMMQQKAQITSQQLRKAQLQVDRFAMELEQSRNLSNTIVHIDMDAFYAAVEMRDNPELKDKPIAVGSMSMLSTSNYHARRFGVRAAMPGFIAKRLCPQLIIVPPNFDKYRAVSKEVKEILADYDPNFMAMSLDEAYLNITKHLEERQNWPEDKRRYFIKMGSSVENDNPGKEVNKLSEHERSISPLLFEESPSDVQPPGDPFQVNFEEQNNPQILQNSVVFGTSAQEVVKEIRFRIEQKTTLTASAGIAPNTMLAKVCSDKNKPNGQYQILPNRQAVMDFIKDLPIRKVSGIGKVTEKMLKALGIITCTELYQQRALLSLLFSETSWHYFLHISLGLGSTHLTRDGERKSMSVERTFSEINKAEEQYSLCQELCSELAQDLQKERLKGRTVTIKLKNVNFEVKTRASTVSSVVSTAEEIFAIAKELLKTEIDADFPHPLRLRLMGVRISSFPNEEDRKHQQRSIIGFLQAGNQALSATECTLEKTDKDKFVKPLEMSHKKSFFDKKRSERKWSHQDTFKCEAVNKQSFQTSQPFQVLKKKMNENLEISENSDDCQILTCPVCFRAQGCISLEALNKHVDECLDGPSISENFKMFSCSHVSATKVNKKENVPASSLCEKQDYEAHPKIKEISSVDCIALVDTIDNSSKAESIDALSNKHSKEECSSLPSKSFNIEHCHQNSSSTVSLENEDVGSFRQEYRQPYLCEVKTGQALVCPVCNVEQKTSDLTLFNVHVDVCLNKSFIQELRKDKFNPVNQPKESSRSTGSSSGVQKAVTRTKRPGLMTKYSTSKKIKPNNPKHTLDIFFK
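Kinetic fluorescence readout at 0 and 10 min followed reaction start with substrate at 50 nM final. Beforehand, enzyme (10 nM Pol kappa) stood 15 min with compound at room temperature; buffer-only wells were negative controls.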
APEX1 inh = APE1 (human) endonuclease inhibition. P27695. recombinant APE1, TAMRA/BHQ-2 abasic DNA cleavage fluorescence. Potency, µM (doses to about 65.8 µM), without a hit: at the highest dose activity change, negative = inhibition, actives largely listed as inhibitors. 350,000 tested, 0.35% active. AID 2517;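 further: plate controls were vehicle for no effect and reference inhibitor for full effect; nearly all actives have a fitted effect of over 55% in size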
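Incision of a quenched TAMRA/BHQ-2 THF abasic-site duplex (50 nM) by 0.75 nM APE1, after 15 min compound preincubation, measured as fluorescence increase over three 60 s reads. Values normalized to buffer, DMSO and NSC13755 control wells.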
POLB inh = inhibitors of human DNA polymerase beta; P06746; Pol beta primer extension/strand displacement, fluorescence kinetic; Potency, µM (top dose mostly 114 µM), inactives show top-dose activity change, negative = inhibition, actives largely listed as inhibitors; 340,000 tested, 1.3% active; AID 485314; further: on the % scale 0 is the no-effect control and ±100 the full control effect
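Reaction started by 50 nM substrate onto compound-treated Pol beta (10 nM, 15 min preincubation, room temperature); plates read at 0 min and 10 min. Normalized concentration-effect data fitted by four-parameter Hill equation.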
Pol iota inh = inhibitors of human DNA polymerase iota. 390,000 tested, 1% active. Q9UNA4. Potency, µM (series often up to 115 µM), for the others: at the top dose activity, negative = inhibition, usual class: inhibitors. Pol iota fluorescent replication assay, 10 min
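Fluorescent replication assay read twice, at 0 min and 10 min after adding 50 nM (final) substrate. Enzyme (10 nM) and compounds were first incubated 15 min at room temperature; enzyme-free buffer wells were negative controls.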
* hit, by the source's call; [ ] = remark or other dose. The call rests on the fitted dose curve; in most records, active means well fitted curve in the direction sought with a large enough effect; inconclusive means small, poorly fitted or top-dose-only effect, or another doubt; inactive means no such curve, though single readings can be large; an effect the other way counts as inactive or inconclusive. Potency means the concentration at half of the fitted maximal effect.

`CCCCNC(=O)c1c(N)n(CCCOC)c2nc3ccccc3nc12` gave POLH inh -6.7%, Pol kappa inh -18.1%, APEX1 inh -9.7%, POLB inh 17.9% and Pol iota inh 2.51µM*.
Screening Cc1ccc(NC(=O)Cn2c(=O)oc3cc(S(=O)(=O)N4CCCCCC4)ccc32)cc1Cl returned POLH inh 6.5%, Pol kappa inh -15.1%[60.1 µM], POLB inh inconclusive and Pol iota inh -14.1%.
For Cc1nn2c(=O)cc(COC(=O)c3ccccc3NC(=O)c3cccs3)nc2s1 the results were POLH inh 89.1µM*, Pol kappa inh -3.0%[60.1 µM], POLB inh 20.7% and Pol iota inh 3.9%.
Screening CCOC(=O)c1c(N)n(CCCOC(=O)c2ccco2)c2nc3ccccc3nc12 returned POLH inh -4.4%, Pol kappa inh -16.2%, APEX1 inh 29.0%, POLB inh -0.1% and Pol iota inh inconclusive.
For CCCCC/C=C\C/C=C\C/C=C\C/C=C\CCCC(=O)NCCCC(=O)O the results were Pol kappa inh 14.1µM* and APEX1 inh -6.7%.
For Cc1cc(C=C2C(=O)N(C)C(=S)N(C)C2=O)c(C)n1C1CCCCC1 the results were POLH inh 14.1µM*, L3MBTL1 inh -14.1%, Pol kappa inh -21.8%, APEX1 inh -4.8%, POLB inh 39.8µM* and Pol iota inh inconclusive.
Screening CC(C)(CO)CNC1CCCN(C2Cc3ccccc3C2)C1 (configuration not stated) returned POLH inh -16.2%, L3MBTL1 inh 5.2%, Pol kappa inh -10.2%, APEX1 inh 7.7%, POLB inh 43.3% and Pol iota inh 40.4%.
N#Cc1c(/N=C/c2c(O)n(Cc3ccco3)c(=O)[nH]c2=O)sc2c1CCCC2 was read as POLH inh 14.1µM*, L3MBTL1 inh 14.1µM*, Pol kappa inh 22.4µM*, APEX1 inh inconclusive, POLB inh 31.6µM* and Pol iota inh 10µM*.
c1c[nH]cn1 was read as APEX1 inh 13.9%.
`Cc1ccccc1-n1c(C)cc(/C=C2/C(=O)NC(=O)N(Cc3ccco3)C2=O)c1C` gave POLH inh inconclusive, L3MBTL1 inh -10.0%, Pol kappa inh inconclusive, APEX1 inh -7.3%, POLB inh -9.5% and Pol iota inh inconclusive.
`NNc1n[nH]c(=S)n1N` gave POLH inh -13.4%, Pol kappa inh -9.5%, APEX1 inh inconclusive, POLB inh 32.3% and Pol iota inh 15.8µM*.
`Cc1ccccc1C(=O)Nc1cc(-c2ccc(Cl)cc2)nn1-c1ccccc1` gave POLH inh -15.3%, Pol kappa inh -2.4%[60.1 µM], POLB inh inconclusive and Pol iota inh 15.5%.
`CC(=O)OCc1ccc2c(c1)OCO2` gave APEX1 inh 14.4%.
For CC1Oc2cc3c(-c4c(O)cc(O)c5c(O)c6c(cc45)OC(C)C(C)C6=O)c(O)cc(O)c3c(O)c2C(=O)C1C (configuration not stated) the results were POLH inh 7.08µM*, L3MBTL1 inh 2µM*, Pol kappa inh 35.5µM*, APEX1 inh inconclusive, POLB inh 35.5µM* and Pol iota inh 3.98µM*.
CCCCC/C=C\C/C=C\C/C=C\C/C=C\CCCC(=O)NCc1ccoc1 was read as Pol kappa inh 7.94µM* and APEX1 inh inconclusive.
For COc1ccc(/C(=N/OC(C)=O)c2nccc3cc(OC)c(OC)cc23)cc1OC the results were POLH inh 1.7%, Pol kappa inh -6.3%, APEX1 inh 2.2%, POLB inh 6.2% and Pol iota inh 68.5%.
Screening C=C(C)CCl returned APEX1 inh -3.7%.
CN(C)c1nc(OCc2ccccc2)c2ncc(=O)[nH]c2n1 was read as POLH inh -1.2%, Pol kappa inh -9.6% and Pol iota inh inconclusive.
Cc1c(OC(=O)N(C)C)ccc2c1O/C(=C\c1ccco1)C2=O was read as POLH inh -20.2%, Pol kappa inh -2.4%, APEX1 inh -20.0%, POLB inh 50.1µM* and Pol iota inh 11.9%.
Cc1ccc(NC(=O)C2CCN(C(=O)c3cccs3)CC2)c(C)c1 was read as POLH inh -18.7%, Pol kappa inh 1.5%, APEX1 inh -10.4%, POLB inh 62.7% and Pol iota inh 59.3%.
CCc1ccccc1Nc1nn2c(=O)c3ccc(C(=O)Nc4cc(C)cc(C)c4)cc3nc2s1 was read as POLH inh inconclusive, Pol kappa inh 1.2%, POLB inh 1.8% and Pol iota inh 11.2%.
CC(=O)Oc1c2c(c(CC=C(C)C)c3c1C(=O)C1=CC4CC5C(C)(C)OC(C/C=C(\C)C(=O)O)(C4=O)[C@]15O3)OC(C)(CCC=C(C)C)C=C2 (some centres not stated) was read as Pol kappa inh 25.1µM* and APEX1 inh -1.4%.
Screening O=C1NC(=O)N(c2ccc3c(c2)OCO3)C(=O)/C1=C/c1ccc(N2CCCC2)o1 returned POLH inh inconclusive, L3MBTL1 inh -5.5%, Pol kappa inh -6.4%, APEX1 inh 0.4%, POLB inh 7.4% and Pol iota inh inconclusive.
Screening ClCCN(CCCl)/C(=C\c1ccccc1)c1ccnc2ccccc12 returned Pol kappa inh 5.3% and Pol iota inh 16.8%.

Compound activity (PubChem BioAssay)
